Our source for the Potency and activity change, negative = cytotoxicity values is PubChem BioAssay (Tox21).

Several values for one entry are separate records, joined by “and”; a condition that tells them apart may be missing. Identical values can stand only once. Results filed as inconclusive are left out. Where a call stands in place of a potency, no number is given. Values without a mark were called inactive. Activity calls are given as the source filed them. Calls follow the shape of the dose curve; as a rule, active = well fitted cell-killing curve with a large enough effect in the repeat runs; inconclusive = weak or mixed curves, or effect the other way; inactive = flat fitted curve, though single readings scatter.

The nature of this assay: cAMP Responsive Elements (CRE) small molecule agonists, cell-based qHTS assay: qHTS cell viability counter screen (AID 2060914). Also: nearly all actives have a fitted effect of over 50% in size. As to conditions: CRE-bla HEK293T viability, CellTiter-Glo luminescence, 5 h; series mostly up to 92.4 µM. Put shortly:
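Luminescence read-out (CellTiter-Glo, 30 min RT) of ATP-based viability in CRE-bla HEK 293T cells, run in the same wells as the β-lactamase reporter assay after 3 h compound treatment at 37 °C.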
On the technique in general: qHTS replaces the single test concentration by a dilution series.
With `C=C(C)C(=O)O[C@H]1C[C@@H]2CC[C@@]1(C)C2(C)C`, the Potency result is “inactive”.

For the molecule `CC(=O)O[C@H]1CC[C@@]2(C)C(=CC[C@@H]3[C@@H]2CC[C@]2(C)C(C(C)=O)=CC[C@@H]32)C1`, the Potency entry was “inactive”.

As to `CCNc1ccccc1`, the Potency entry was “inactive”.

For the molecule `CC(=O)c1cc(C)oc1C`, the Potency result is “inactive”.

For the molecule `CCN(CC)CCCC(C)Nc1ccnc2cc(Cl)ccc12` (stereo not given), the activity change, negative = cytotoxicity was -0.2% [at 8.39 µM] and -0.0045% [at 18.9 µM].

In the case of `CN1CCC[C@@H]1Cc1c[nH]c2ccc(CCS(=O)(=O)c3ccccc3)cc12`, the Potency result is “inactive”.

With `CC(C)c1cc2c(cc1S(=O)(=O)O)[C@@]1(C)CCC[C@@](C)(C(=O)O)[C@@H]1CC2`, the Potency entry was “inactive”.

Turning to `OCCN(CCO)c1ccccc1`, the Potency entry was “inactive”.

Consider `CC(C)(O)C(=O)c1ccc(OCCO)cc1`, for which the Potency result was “inactive”.

As to `Cc1ccc(C=O)s1`, the Potency entry is “inactive”.

Regarding `CC(C)C(C)C`, the Potency result is “inactive”.

For `CC1CCC(C(C)(C)S)C(=O)C1` (stereo not given), the Potency entry was “inactive”.

With `O=C(O)CN(CCN(CC(=O)O)CC(=O)O)CCN(CC(=O)O)CC(=O)O`, the activity change, negative = cytotoxicity is 3.54% [at 18.9 µM].

`C[C@]1(Cn2ccnn2)[C@H](C(=O)O)N2C(=O)C[C@H]2S1(=O)=O`: the Potency result is “inactive”.

Consider `c1cc(CN2CCCCC2)cc(OCCCNc2nc3ccccc3s2)c1`, for which the Potency result is “inactive”.

Take `CCC1OCC(COc2ccc(Oc3ccccc3)cc2)O1` (stereo not given): the Potency result was “inactive”.

Turning to `C[C@]12C=CC(=O)C=C1CC[C@@H]1[C@@H]2C(=O)C[C@@]2(C)[C@H]1CC[C@]2(O)C(=O)CO`, the Potency result is “inactive”.

As for `Cc1cc(O)ccc1N`, the Potency result was “inactive”.

`CCCC(O)C(CC)CO` (stereo not given): the Potency entry was “inactive”.

`COc1cc(C(=O)NCCCCCC(=O)O)cc(OC)c1OC`: the Potency entry is “inactive”.

As to `Cc1ccc(C)c(N)c1`, the Potency result was “inactive”.

For the molecule `O=C(OCC1CO1)C1CCCCC1C(=O)OCC1CO1` (stereo not given), the Potency entry was “inactive”.

Take `CCCCCCCCC`: the Potency entry is “inactive”.

As for `CC1=C(C(=O)O)N2C(=O)[C@@H](NC(=O)[C@H](N)C3=CCC=CC3)[C@H]2SC1`, the Potency entry was “inactive”.

For the molecule `C=CC[N+]1([C@H]2C[C@H]3[C@@H]4CC[C@H]5C[C@H](OC(C)=O)[C@@H](N6CCCCC6)C[C@]5(C)[C@H]4CC[C@]3(C)[C@H]2OC(=O)CC)CCCCC1`, the Potency result was “inactive”.

For `O=C(CS)Nc1ccccc1`, the Potency entry is “inactive”.

For the molecule `C#Cc1ccc(-c2ccccc2F)cc1`, the Potency entry was “inactive”.

For the molecule `C[C@]12CC[C@@H]3c4ccc(O)cc4CC[C@H]3[C@@H]1CCC2=O`, the Potency entry is “inactive”.

Regarding `COc1ccc(OC(F)(F)F)cc1CN[C@H]1CCCN[C@H]1c1ccccc1`, the Potency result was “inactive”.

In the case of `CCCc1c(OCCCCc2nn[nH]n2)ccc(C(C)=O)c1O`, the Potency result is “inactive”.

With `NCCCN1CCOCC1`, the Potency entry was “inactive”.

As to `CCOc1ccc(N=Nc2ccc(/C=C/c3ccc(N=Nc4ccc(OCC)cc4)cc3S(=O)(=O)O)c(S(=O)(=O)O)c2)cc1`, the Potency entry is “inactive”.

For `CCCCN=C(N)N=C(N)N`, the Potency entry is “inactive”.

As for `CC(CC(=O)O)CC(C)(C)C` (stereo not given), the Potency entry was “inactive”.

With `CCCCCC/C(C=O)=C\c1ccccc1`, the Potency entry is “inactive”.

`O=C(O)/C=C/c1cnc[nH]1`: the Potency result is “inactive”.

On to `c1ccc2cc(Nc3ccc(Nc4ccc5ccccc5c4)cc3)ccc2c1`, for which the Potency entry is “inactive”.

In the case of `COc1nc(C)nc(Cl)c1NC1=NCCN1`, the Potency entry was “inactive”.

As to `N#CCCN(CCO)CCO`, the Potency result was “inactive”.

As for `CCN(C(=O)c1cc(C)cc(OC[C@H](C)Nc2ccncc2)c1)C(C)C`, the Potency entry is “inactive”.
